Here are results for 40 sequences from the supplement of paper PMC10338343.

± gives the standard deviation. Bounds are passed on as bounds.

The subject of this experiment is EfPiwi piRISC loaded with L1MC piRNA (26 nt). The experiment in a line: pre-steady-state target cleavage rate (min^-1); auxiliary factor: 500 nM Ephydatia muelleri Gtsf1; guide: L1MC piRNA 5'p-UAACUAAAUACUAUGCAAGCUGUAGG; MIWI and MILI are mouse PIWI proteins and EfPiwi is from a freshwater sponge; tags in brackets are library labels; higher = faster piRNA-guided slicing of the target. As for the experimental part: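 Cleave-'n-Seq: a library of target RNAs (target site in constant flanks) at […] was incubated with 1 nM active freshwater sponge Ephydatia fluviatilis Piwi piRISC (synthetic 5'-monophosphorylated piRNA guide) with or without 500 nM EmGtsf1 at 33 °C for 1 min to 16 h. Uncleaved targets were sequenced and the pooled three trials fitted to a burst-and-steady-state model to give the pre-steady-state cleavage rate (min^-1). Sequence is the target site only. Fits with R² ≤ 0 are excluded.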
As for UCCUCCUACAGGUUGCAUAGUAUUUAGUUA, the “pre-steady-state target cleavage rate” value turned out to be 0.0556 ± 0.013.
The value for UCCUCCUACAGCUUGCAUAGUAUAAACAAA was 0.00398 ± 0.0028.
The figure for UCCUGGAUGUCGAACCAUAGUAUUAAGUUA is < 0.0001; for “UCCUGGAUCAGCUUGCAUAGUAUUUAGUUC [g2:g22:cont:t1C]” it is 0.0501 ± 0.011; for UCCUGGAUGUGCUUGCAAAGUAUUUAGUUA it is 0.00905 ± 0.0036.
Regarding UCCUGGAACACCUUGCAUAGUAUUUAGUUA, the “pre-steady-state target cleavage rate” value stood at 0.0061 ± 0.0032.
Regarding UCCUCCUACAGCUUGCAUAGUAUUUAGAUA, the “pre-steady-state target cleavage rate” value worked out at 0.00505 ± 0.0025.
Regarding UCCUGGAUGUGCUUACAUAGUAUUUAGUUA, the “pre-steady-state target cleavage rate” value came out at 0.0113 ± 0.0041.
In the case of UCCUGGAUCAGCUUGCAAAGUAUUUACAAA, the “pre-steady-state target cleavage rate” value stood at 0.00563 ± 0.0037.
With UCCUGGAUGUCGAACCAUCGUAUUUAGUUA, the “pre-steady-state target cleavage rate” value was < 0.0001.
For UCCUCCUAGAGCUUGCAUAGUAUUUAGAUA, the “pre-steady-state target cleavage rate” value amounted to 0.0043 ± 0.0018.
Regarding UCCUGCUAGUGCUUGCAUAGUAUUUAGUUA, the “pre-steady-state target cleavage rate” value stood at 0.00363 ± 0.0014.
The figure for UCCUGGAACAGCUUCCAUUGUAUUUAGUUA is 0.00345 ± 0.0017; for UCCUCCAACAGCUUGCAUAGUAUAUAGUUA it is 0.00628 ± 0.0027.
The figure for UCCUGGUACAGCUUGCGUAGUAUUUAGUUA is 0.0273 ± 0.0095.
The value for UCCUGCUACUCCUUGCAUAGUAUUUAGAAA was 0.00264 ± 0.002; that for UCCUGGAUCAGCUUGCAAUAGUAUUUAGUUA was 0.0153 ± 0.0038.
As for UCCUCCUACAGCUUGCAUAGUAAUAAGUUA, the “pre-steady-state target cleavage rate” value worked out at 0.0073 ± 0.004.
The value for UCCUGGUACAGCUUGCUUACUAUUUAGUUA was 0.00704 ± 0.0031; that for UCCUGGAUCAGGUUGCAAAGUAUUUAGUUA was 0.0172 ± 0.0054.
The figure for UCCUGCUACAGACUUGCAUAGUAUUUAGUUA is 0.00603 ± 0.0024; for UCCUCCUACAGCUUGCAUAGUAUUUAGUGUA it is 0.00735 ± 0.0033.
The value for UCCUGGAACAGGUUGCAUAGUAUUUUGUUA was 0.00366 ± 0.0015; that for UCCUGGAUGAGCUUGCAUAGUAUUUCGUUA was 0.00352 ± 0.0019.
For the sequence “UCCUGGAUCAGCUUGCAUAGUAUUUAGUUA [g2:g22:cont:t1A]”, the “pre-steady-state target cleavage rate” value worked out at 0.0886 ± 0.017.
UCCUGCUACAGCUUGCUUUGUAUUUAGUUA: the “pre-steady-state target cleavage rate” value was found to be 0.00538 ± 0.003.
The figure for UCCUCCUACGGCUUGCAUAGUAUUUAGUUA is 0.0667 ± 0.017; for UCCUCCUACAGCUUGCAUAGUAUUUUCUUA it is 0.00493 ± 0.003.
Turning to UCCUGGUACAGCUUGCAUAGUUAUUAGUAA, the “pre-steady-state target cleavage rate” value amounted to 0.00807 ± 0.0043.
Turning to UCCUGGAUGUGCUUGCAUAGUAUUUAGUA, the “pre-steady-state target cleavage rate” value turned out to be 0.00405 ± 0.002.
As for UCCUCCUACAGCAUGCAUAGUAUAUAGUUA, the “pre-steady-state target cleavage rate” value stood at 0.00519 ± 0.0032.
The figure for UCCUCCUACAGCUUGGAUAGUAUUUAGAAA is 0.00325 ± 0.0015.
The figure for UCCUGGUACAGCUUGCAUAGUAAUUAGUUA is 0.00654 ± 0.0025.
In the case of UCCUGGUACACCUUGCUUAGUAUUUAGUUA, the “pre-steady-state target cleavage rate” value amounted to 0.00384 ± 0.0027.
Consider UCCUGCUACAGCUUGACAUAGUAUUUAGUUA, for which the “pre-steady-state target cleavage rate” value was found to be 0.00916 ± 0.0026.
As for UCCUCCUACACCUUGGAUAGUAUUUAGUUA, the “pre-steady-state target cleavage rate” value was 0.00658 ± 0.0029.
The figure for UCCUGGAACGCUUGCAUAGUAUUUAGUUA is 0.0259 ± 0.0076; for UCCUGGAUCAGCUUGCCUAGUAUUUAGUUA it is 0.0512 ± 0.011; for UCCUGCUACAGGAUGCAUAGUAUUUAGAAA it is 0.00248 ± 0.0014.
Regarding UCCUGCUACAUGCUUGCAUAGUAUUUAGUUA, the “pre-steady-state target cleavage rate” value came out at 0.00438 ± 0.002.
